Screening data (PubChem)
HepG2 tox = counter-screen for TGF-b inhibitors: cytotoxicity in HepG2 cells | HepG2 CAGA-GFP viability, ATP luminescence, 18 h | Potency, µM (doses to about 46.1 µM), for the others: at the highest dose activity change, negative = cytotoxicity, actives largely listed as cytotoxic | 410,000 compounds, 0.76% hits
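HepG2 CAGA-GFP cells (1000/well, DMEM with 1% FBS) received compound, then TGF-beta at 500 pg/mL final, and were incubated 18 hours at 37 degrees C. Viability was read by CellTiter-Glo luminescence. Media-only wells were set as complete cell-killing and DMSO as no toxicity.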
ATXN2 expr inh = reduces ATXN2 reporter expression in HEK-293 cells | HEK-293 ATXN2-luciferase reporter, luminescence, 24 h | Potency, µM (doses to about 57 µM), for inactives: at the top dose activity change, negative = inhibition, most hits filed as inhibitors | 360,000 compounds, 0.72% hits | AID 1745845; also: % is scaled to controls: 0 for no effect and ±100 for the full control effect; nearly all actives have a fitted effect of over 55% in size
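ATXN2-luciferase reporter cells (luciferase flanked by upstream and downstream ATXN2 gene portions) were treated 24 h at 37 °C with compounds at up to 57 uM. SteadyGlo luminescence gave expression; GF-AFC fluorescence gave viability.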
TGFb SMAD3 inh = inhibitors of TGF-b signaling. HepG2 CAGA-GFP TGF-b/SMAD3 reporter, GFP fluorescence, 18 h; TGF-beta stimulated, 500 pg/mL final. Potency, µM (highest dose often 46.1 µM), without a hit: top-dose activity, negative = inhibition, hits mostly inhibitors. 410,000 compounds, 1.2% hits. AID 588855; also: % is scaled to controls: 0 for no effect and ±100 for the full control effect; nearly all actives have a fitted effect of over 65% in size
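Cell-based qHTS in HEPG2 carrying a CAGA-GFP Smad reporter; compounds added before 500 pg/mL final TGF-beta, 18 h incubation at 37 degrees C, GFP fluorescence quantified per cell by imaging cytometry.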
ATXN viability = viability counter-screen for ATXN expression inhibitors. S2 cells (HEK-293 line with an ATXN2-luciferase reporter) viability, CellTiter-Fluor protease fluorescence, 24 h. Potency, µM (top dose mostly 56.7 µM), most hits filed as cytotoxic. 400,000 compounds, 0.49% hits; also: nearly all actives have a fitted effect of over 40% in size
ALOX12 inh = inhibitors of human 12S-lipoxygenase ALOX12 | 580,000 compounds, 1.1% hits | purified 12hLO, xylenol orange hydroperoxide absorbance | Potency, µM (doses to about 108 µM), for the others: at the top dose activity change, negative = inhibition, most hits filed as inhibitors | AID 1671190 | P18054; also: % is scaled to controls: 0 for no effect and ±100 for the full control effect
Target sequence (P18054 whole entry, looked up): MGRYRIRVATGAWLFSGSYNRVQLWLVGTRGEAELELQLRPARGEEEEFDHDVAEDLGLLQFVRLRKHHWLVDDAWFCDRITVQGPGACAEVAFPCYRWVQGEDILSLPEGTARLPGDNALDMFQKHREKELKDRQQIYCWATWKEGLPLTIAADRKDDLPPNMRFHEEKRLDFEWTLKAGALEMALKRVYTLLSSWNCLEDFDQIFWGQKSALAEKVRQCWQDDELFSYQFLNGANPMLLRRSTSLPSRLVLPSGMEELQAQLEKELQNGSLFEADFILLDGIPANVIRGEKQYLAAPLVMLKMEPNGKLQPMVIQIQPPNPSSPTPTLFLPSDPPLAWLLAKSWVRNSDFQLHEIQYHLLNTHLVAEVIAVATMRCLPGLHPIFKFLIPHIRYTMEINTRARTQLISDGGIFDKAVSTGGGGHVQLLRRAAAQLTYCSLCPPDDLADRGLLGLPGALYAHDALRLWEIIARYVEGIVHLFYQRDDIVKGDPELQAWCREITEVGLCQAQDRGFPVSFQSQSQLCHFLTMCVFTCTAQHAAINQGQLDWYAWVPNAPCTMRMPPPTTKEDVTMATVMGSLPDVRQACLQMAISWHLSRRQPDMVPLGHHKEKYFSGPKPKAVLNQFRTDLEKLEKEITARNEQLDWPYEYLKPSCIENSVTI
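Hydroperoxide product was detected by ferrous iron/xylenol orange as the 573 to 405 nm absorbance ratio. Arachidonic acid at 40 uM (final) was turned over for 30 min at room temperature by 150 nM human 12hLO, pH 7.0 Hepes buffer, after 15 min compound preincubation.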
Active calls of the source: *; i = inactive; u = inconclusive; x = no result shown; [ ] = another dose, or the depositor's remark. An excerpt weighted towards active compounds, which were near 2.7% of everything screened. Calls follow the shape of the dose curve; as a rule, active = well fitted curve in the direction sought with a large enough effect; inconclusive = small, poorly fitted or top-dose-only effect, or another doubt; inactive = no such curve, though single readings can be large; an effect the other way counts as inactive or inconclusive. Potency is read from the fitted curve at half-maximal effect.

SMILES	HepG2 tox	ATXN2 expr inh	TGFb SMAD3 inh	ATXN viability	ALOX12 inh
Cc1cc(N2C(=O)C(O)=C(C(=O)c3ccc(C)o3)C2c2cccc(Cl)c2)no1 (configuration not stated)	-27%	x	-15%	i	45µM*
CCc1ccc(-c2nn(C)c(=O)c3c2CCCC3)cc1S(=O)(=O)Nc1ccccc1	x	x	x	x	0%
C=CC#CC1(O)CC(C)[N+](C)(C)CC1C (configuration not stated)	-17%	-11%	-3%	i	35µM*
CCOc1ccccc1NS(=O)(=O)c1c(C)cc(C)cc1C	x	x	x	x	-10%
CCCc1ccc(C(=O)NNc2ccc(F)cc2)cc1	-16%	-21%	14%	u	18µM*
CCc1ccccc1Nc1cc(C(=O)NCCCN(C)C2CCCCC2)c2ccccc2n1	-84%	u	u	16µM*	u
CCOC(=O)c1ccc(NC(=O)c2nc[nH]c2C(=O)N[C@H](C)c2ccccc2)cc1	-40%	32µM*	u	u	1%
COc1ccc(OCCNC(=O)C2(C)CCN2Cc2ccc3ccccc3c2)cc1 (configuration not stated)	-56%	u	14µM*	u	-1%
O=C(NCc1ccccc1)C1=C[C@H](c2ccccc2)C[C@H](OCc2ccc(CO)cc2)O1	13%	3%	18%	i	-30%
CC1CCCCN1C(=O)CN1CCC(c2cc3ccccc3[nH]2)CC1 (configuration not stated)	x	x	x	x	0%
CC(C)CC(N)c1cn([C@@H](CCC(=O)O)C(=O)N2CCNCC2)nn1 (some centres not stated)	1%	0%	-3%	i	-2%
CCCCn1c2c(c(=N)c3c1CCC3)CCC2	4%	u	u	i	0%
COC(=O)c1ccc(COC(=O)Cc2c(Cl)cccc2Cl)cc1	x	x	x	x	-1%
Cc1cccc(C=NNc2cc(N3CCOCC3)nc(OCCc3ccccn3)n2)c1	x	0.97µM*	x	x	-3%[57.4 µM]
O=C(O)CCCCCN1C(=O)/C(=C/c2cn(-c3ccccc3)nc2-c2cccs2)SC1=S	-9%	-30%	-1%	u	u
Cc1cc2nc(C(=O)Nc3ccc(C(C)C)cc3)c(=O)n(C)c2cc1C	x	x	x	x	-29%
CC1CCc2c(sc(/N=C/c3cccnc3)c2C(N)=O)C1 (configuration not stated)	-12%	10%	6%	i	32µM*
CC(C)n1c(O)c(/C=C2\C=NN=C2c2ccccc2)sc1=S	16µM*	2%	u	i	0%
CC(C)(C)NC(=O)[C@@H]1C[C@@H]2CCCC[C@@H]2CN1C[C@@H](O)[C@H](Cc1ccccc1)NC(=O)[C@H](CC(N)=O)NC(=O)c1ccc2ccccc2n1	-43%	u	u	32µM*	-25%
CC1=CC(C)C(COC(=O)C[N+]2(C)CCOCC2)C(C)C1 (configuration not stated)	x	x	x	x	20µM*
COC(=O)[C@H](C)N(Cc1ccc(Cl)c(Cl)c1)S(=O)(=O)CCN1CCN(c2ccccc2)CC1	-7%	-12%	11µM*	i	-2%
Cc1cccc(N/C=C/c2onc(C)c2[N+](=O)[O-])c1	-25%	33%	31%	i	-7%
CNc1nc(-c2ccccc2)[n+](-c2ccc(C)cc2)s1	-7%	-6%	7%	i	7.1µM*
O=C(/C=C/Nc1ccc(OCc2ccccc2)cc1)c1ccc(Br)cc1	x	x	x	x	-17%
CCOC(=O)c1cccc(NC(=O)c2ccc3nc(Cc4ccccc4)oc3c2)c1	-34%	u	-35%	0.79µM*	-2%
Cc1ccc(C(=O)N(Cc2ccco2)C2CC2)cc1F	x	x	x	x	5%
COc1ccc2[nH]c3c(=O)n(CCCCC(=O)NCCN4CCCC4)c(=S)[nH]c3c2c1	-3%	0%	-2%	i	14µM*
CC(C)C[C@H](NC(=O)c1nc[nH]c1C(=O)NCC(=O)OC(C)(C)C)C(=O)OCc1ccccc1	-49%	-14%	11µM*	i	25%
N#Cc1ccc(Oc2cccc(C(=O)OCC(=O)c3ccccc3)c2)cc1C#N	x	x	x	x	-23%
